The values that follow come from ChEMBL document CHEMBL3988442, “University of Dundee, Small-Polar-MMV Screening Library” (2021).

Assay [1] concerns the target T1, Aspartate--tRNA(Asp/Asn) ligase (Mycobacterium tuberculosis (strain ATCC 25618 / H37Rv)) (UniProt P9WFW3). Also: in the data most compounds retested in dose-response had high values.
T1 sequence (whole entry): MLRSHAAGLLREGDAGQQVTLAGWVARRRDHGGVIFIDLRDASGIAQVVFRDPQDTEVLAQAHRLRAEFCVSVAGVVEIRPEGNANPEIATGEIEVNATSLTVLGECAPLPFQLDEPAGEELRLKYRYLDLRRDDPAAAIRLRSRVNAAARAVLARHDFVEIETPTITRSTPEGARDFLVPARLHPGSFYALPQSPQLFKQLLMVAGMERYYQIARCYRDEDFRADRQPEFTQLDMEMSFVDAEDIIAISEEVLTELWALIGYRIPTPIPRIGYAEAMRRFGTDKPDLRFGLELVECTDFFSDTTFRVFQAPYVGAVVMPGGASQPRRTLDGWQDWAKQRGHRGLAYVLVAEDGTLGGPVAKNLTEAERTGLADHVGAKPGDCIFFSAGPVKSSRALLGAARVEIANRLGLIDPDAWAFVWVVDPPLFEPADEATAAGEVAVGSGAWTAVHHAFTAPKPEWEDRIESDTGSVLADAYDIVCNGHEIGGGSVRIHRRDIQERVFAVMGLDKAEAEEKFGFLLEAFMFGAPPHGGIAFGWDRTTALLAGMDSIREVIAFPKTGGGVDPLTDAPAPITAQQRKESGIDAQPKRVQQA
Kind of assay: Assay for Asp RNA synthetase-1 from Mycobacterium tuberculosis. It is filed as functional. On the set-up: scale not given: direction of the effect not stated beside the values. Particulars: 30 µM.

Assay [2] deals with Shiga toxin 2 (Escherichia coli O157:H7) (UniProt P09385+P09386). Kind of assay: E. coli 0.157:H7 Shiga Toxin SOP - stx2 screening assay. It counts as functional. On the set-up: scale not given: direction of the effect not stated beside the values. Particulars: 30 µM.

For `Cc1cnc(CN(C)C2CCN(Cc3nc4ccccc4n3C)C2)o1` (configuration not stated), the results for the Percent Effect in assay [1] and in assay [2] were -5.16% and -27.3%, respectively.

As to `C[C@@H]1CN(C(=O)NC2CC2)C[C@]12CCN(c1ccsc1)C2=O`, the figures for the Percent Effect in assay [1] and in assay [2] were 2.34% and -3.08%, respectively.

For the molecule `Cc1cc(CN(C)C(=O)C2CCCN(C(=O)c3cccs3)C2)no1` (configuration not stated), the Percent Effect in assay [1] was 5.71%; in assay [2] it was -56.4%.

Take `COc1ccc(F)cc1CN1CCCC(c2cc(C(N)=O)[nH]n2)C1` (configuration not stated): the values for the Percent Effect in assay [1] and in assay [2] were -5.13% and 1.05%, respectively.

As to `Cc1nc[nH]c1CN1C[C@@H]2CC[C@H](C1)N(C(=O)CCc1cnn(C)c1)C2`, the Percent Effect in assay [1] is 0.752%; in assay [2], 5.79%.

On to `Cc1nn(C)c2c(NCc3cccnc3)nc(C3CC3)nc12`, for which the Percent Effect in assay [1] is 8.74%; in assay [2], -7.86%.

In the case of `CCCS(=O)(=O)c1ncc(CN2CCC(CO)CC2)n1CC1CCCO1` (configuration not stated), the Percent Effect in assay [1] is -5.1%; in assay [2], -15.9%.

Take `NCC(=O)N1CCCC(c2cncc(Nc3ncccn3)n2)C1` (configuration not stated): the Percent Effect in assay [1] stood at 1.44%; in assay [2], 1.91%.

As for `CNc1cc2c(nn1)CCN(C(=O)c1cccc3c1OCO3)C2`, the figures for the Percent Effect in assay [1] and in assay [2] were -7.31% and 1.76%, respectively.

`Cc1nn(C)c(C)c1-c1cncc(C2CCN(S(C)(=O)=O)CC2)n1`: the Percent Effect in assay [1] is -2.63%; in assay [2] it was -8.32%.

Regarding `CC(=O)N1CCCN(C(=O)c2cnc3n[nH]c(C)c3c2)CC1`, the Percent Effect is -0.871% in assay [1] and 19.4% in assay [2].

With `c1ccc(-c2cc(CN3CCC(c4ccn[nH]4)CC3)on2)cc1`, the Percent Effect in assay [1] was 2.46%; in assay [2] it was -49.6%.

Turning to `CC(C)C(NC(=O)N1CCN(c2ccc(Cl)cc2)CC1)C(=O)NC1CC1` (configuration not stated), the Percent Effect is -3.72% in assay [1] and 7.46% in assay [2].

`CCn1cc(Br)c(C(=O)NCc2cccnc2)n1`: the Percent Effect in assay [1] was 7.19%; in assay [2], -69.5%.

Consider `Cc1ccc(CNS(=O)(=O)CC2=NC(=O)n3cccc3C2=O)cc1`, for which the Percent Effect worked out at 3.72% in assay [1] and 4.1% in assay [2].

As for `CN(C)c1ncccc1CNS(=O)(=O)c1ccccc1F`, the Percent Effect in assay [1] was 4.63%; in assay [2], -24.7%.

With `O=C(Cn1cccn1)NCC1(c2ccccc2)CC1`, the Percent Effect in assay [1] was -2.68%; in assay [2], 16.1%.

`Cc1cccnc1CNc1cc(N2CCCC2CO)ncn1` (configuration not stated): the Percent Effect was -4.52% in assay [1] and -6.27% in assay [2].

On to `CC(C)c1nnc2n1CCN(C(=O)c1ccc(-n3cnnc3)cc1)C2`, for which the results for the Percent Effect in assay [1] and in assay [2] were -3.86% and -19.9%, respectively.

Turning to `O=C(c1ccc(O)cc1)N1CCN(C(=O)c2ccc3c(c2)COC3)CC1`, the Percent Effect was -1.8% in assay [1] and -20% in assay [2].

Take `Cc1cc(OCC(=O)N2CCCC(c3ccn[nH]3)C2)no1` (configuration not stated): the Percent Effect in assay [1] is -5.07%; in assay [2], 2.75%.

For the molecule `Cn1cc(CN2CCC3(CCCN(Cc4ccccn4)C3)CC2)cn1`, the Percent Effect is -0.638% in assay [1] and -6.22% in assay [2].

On to `Cc1ccc(N2CC3(CCN(C(=O)c4ccoc4)C3)C2)nn1`, for which the Percent Effect in assay [1] is -1.37%; in assay [2], -33.4%.

Consider `CNc1cccc(C2CCCN(C(=O)c3ccncc3)C2)n1` (configuration not stated), for which the Percent Effect was -6.06% in assay [1] and 17.8% in assay [2].

Consider `COC(=O)Cn1c(=O)nc2n1C(=O)N(c1ccccc1)C2`, for which the Percent Effect was 1.18% in assay [1] and -22.6% in assay [2].

Take `N#Cc1ccccc1N1CCCN(C(=O)CCc2nccs2)CC1`: the Percent Effect was -8.37% in assay [1] and 9.06% in assay [2].

As to `Cc1ncsc1CN1C[C@@H](OCC2CC2)[C@H]2OCCC[C@H]21`, the Percent Effect was -6.67% in assay [1] and 4.7% in assay [2].

In the case of `Cc1nn(C)c(C)c1C1CCCN1Cc1cccc(C(=O)N(C)C)c1` (configuration not stated), the figures for the Percent Effect in assay [1] and in assay [2] were -0.742% and -11.2%, respectively.

`O=C(N1CCCC1)N1Cc2nccn2CC(CN2CCCC2)C1` (configuration not stated): the Percent Effect was -5.76% in assay [1] and 1.77% in assay [2].

For `c1cnc2c(c1)cc([C@H]1CCCO1)n2CCN1CCCCC1`, the Percent Effect in assay [1] was -0.551%; in assay [2], -28.2%.

On to `O=C(Nc1ccnc(OC2CCOC2)c1)C1CCC1` (configuration not stated), for which the Percent Effect in assay [1] was -4.32%; in assay [2] it was -20.1%.

As for `CS(=O)(=O)NCc1cnc2n1CCN(Cc1ccsc1)CC2`, the Percent Effect in assay [1] is -2.39%; in assay [2], -23.6%.

Turning to `Cc1cnn(C2CCCN(C(=O)c3ccnc(-n4ccnc4)c3)C2)c1` (configuration not stated), the Percent Effect was 3.27% in assay [1] and -22.4% in assay [2].

Consider `CC(C)c1nnc2n1CCN(Cc1csc(CC(=O)N(C)C)n1)C2`, for which the Percent Effect in assay [1] is -7.04%; in assay [2] it was 18.3%.

Consider `Cn1cc2c(n1)C(CNC(=O)Cc1ccsc1)OCC2` (configuration not stated), for which the figures for the Percent Effect in assay [1] and in assay [2] were -0.539% and -23.6%, respectively.

On to `CCCNC(=O)C1CCN(Cc2csc(C(C)(C)C)n2)CC1`, for which the Percent Effect in assay [1] is -0.628%; in assay [2] it was 7.25%.

For the molecule `CCCc1nc(C)cc(N2CCC3(CCC(=O)N(CCOC)C3)CC2)n1`, the figures for the Percent Effect in assay [1] and in assay [2] were -4.22% and -2.13%, respectively.

Consider `CN(Cc1cn2c(n1)CN(c1ncc(F)cn1)CC2)Cc1ccco1`, for which the values for the Percent Effect in assay [1] and in assay [2] were 2.34% and -8.28%, respectively.

As for `COCCN1C(=O)C[C@H]2[C@H]1CCN2Cc1cccc(C#N)c1`, the Percent Effect in assay [1] is -5.22%; in assay [2] it was -7.15%.

Turning to `Cc1ccc(NC2CCN(C(=O)CCNS(C)(=O)=O)CC2)nn1`, the results for the Percent Effect in assay [1] and in assay [2] were -2.45% and -0.275%, respectively.

As to `NC(=O)c1ccc2c(c1)nc1n2CCN(Cc2ccco2)C1`, the Percent Effect is 6.41% in assay [1] and -31.5% in assay [2].

Turning to `O=C(Cn1ccc2ccc(Br)cc21)NCc1ccc(C(=O)O)cc1`, the Percent Effect in assay [1] is 14.7%; in assay [2], -5.49%.

For the molecule `CC1CN(CC(=O)Nc2cccnc2)CCN1c1nccs1` (configuration not stated), the Percent Effect in assay [1] came out at 0.466%; in assay [2], 7.04%.

In the case of `Cc1nc(C)n(C2CCCN(C(=O)CCCOc3ccccc3)C2)n1` (configuration not stated), the Percent Effect in assay [1] is -1.97%; in assay [2], 3.84%.

As for `COCC(=O)N1CCC[C@]2(C(=O)N(C)C)CN(c3ccccn3)C[C@@H]2C1`, the Percent Effect was -2.71% in assay [1] and -6.93% in assay [2].

On to `CNc1cc(N2CCCC2CNCc2ccc(Cl)o2)ncn1` (configuration not stated), for which the Percent Effect is -2.44% in assay [1] and 26.8% in assay [2].

Consider `CN1CC(=O)N(c2cccc(F)c2)CC12CCN(Cc1cccnc1)C2` (configuration not stated), for which the Percent Effect in assay [1] is 2.03%; in assay [2] it was -14.7%.

Consider `CC(C)C(C(=O)N1CCCN(Cc2nccn2C)CC1)N1CCCC1` (configuration not stated), for which the Percent Effect was -3.15% in assay [1] and 27% in assay [2].

On to `CC(NC(=O)N1CCC(n2cncn2)CC1)c1ccc(F)cc1F` (configuration not stated), for which the results for the Percent Effect in assay [1] and in assay [2] were -3.4% and 7.64%, respectively.

For the molecule `Cc1nnc(N2CC[C@H]3C[C@H](C(=O)N4CCOCC4)O[C@H]3C2)s1`, the Percent Effect in assay [1] was 3.25%; in assay [2], -4.69%.

Turning to `NC(=O)C1CCN(C(=O)c2cccc(CN3CCOCC3)c2)CC1`, the Percent Effect in assay [1] is -1.59%; in assay [2], 3.51%.
